Experiment [1] has as its target Metallo-beta-lactamase type 2 (Klebsiella pneumoniae) (UniProt C7C422). The experiment can be described thus: qHTS to identify inhibitors of the New Delhi Metallo-beta-lactamase (NDM): assay validation screen against the NCATS LOPAC Collection (AID 1794843).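 Note: nitrocefin turnover by NDM-1 measured as 485 nm absorbance at plateau; series mostly up to about 38 µM.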 Summed up: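 Enzyme 2 nM final, 50 mM HEPES pH 7.0, 1 uM ZnSO4, 0.01% Tween20; cpds in DMSO, preincub w/ enzyme; + nitrocefin (50 uM stock); A485 at plateau; no-enzyme column as blank.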

The target of experiment [2] is Glutathione peroxidase 1 (Homo sapiens) (UniProt P07203). As to the kind of experiment: Primary qHTS Assay for Inhibitors of Recombinant Selenoprotein Glutathione Peroxidase 1 (GPX1) (AID 1845191). Note: nearly all actives have a fitted effect of over 65% in size. Summed up: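 NADPH consumption tracked by fluorescence at 340/450 nm between t=0 and t=15 min, room temperature. Final mix: 10 nM GPX1, 100 nM glutathione reductase, 1 mM GSH, 0.5 mM NADPH, 0.5 mM cumene hydroperoxide, 0.01% BSA; 30 min compound–enzyme preincubation.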

The target in experiment [3] is Phospholipid hydroperoxide glutathione peroxidase GPX4 (Homo sapiens) (UniProt P36969). The experiment can be described thus: Primary qHTS Assay for Inhibitors of Recombinant Selenoprotein Glutathione Peroxidase 4 (GPX4) (AID 1845192). Note: nearly all actives have a fitted effect of over 65% in size. Summed up:
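NADPH consumption followed by fluorescence at 340/450 nm, t=0 and after 15 min at room temperature. Reaction started with cumene hydroperoxide (0.5 mM final) after 30 min compound–GPX4 preincubation; final 200 nM GPX4, 100 nM GR, 1 mM GSH, 0.5 mM NADPH.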

Experiment [4] has as its target Luciferin 4-monooxygenase (Photinus pyralis) (UniProt P08659). As to the kind of experiment: Primary firefly luciferase (FLuc) qHTS assay for identification of artifact compounds. (AID 1845220). Note: nearly all actives have a fitted effect of over 60% in size. Conditions: outcome: dose series up to 54.1 µM unless noted. Summed up: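 FLuc 10 nM; luciferin 10 uM; ATP 10 uM; Tris-acetate pH 7.6, Mg-acetate 10 mM; 15 min RT preincubation; 5 min reaction; luminescence.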
In general terms: qHTS replaces the single test concentration by a dilution series.

Experiment [5] in a line: Primary fluorescence-based thiol-reactive (MSTI) qHTS assay for identification of artifact compounds. (AID 1845221).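 Note: series mostly up to about 54 µM; thiol-reactive compounds lower the probe fluorescence signal; nearly all actives have a fitted effect of over 65% in size.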 Summed up: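 Probe: MSTI 4 uM, PBS pH 7.4, 2% DMSO. Incubation 1 h, RT, light-protected. Readout fluorescence 525/598 nm.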
Experiment [6] deals with Nanoluciferase (engineered Oplophorus gracilirostris luciferase). The experiment can be described thus: Primary Nanoluciferase (NLuc) qHTS assay for identification of artifact compounds. (AID 1845222).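 Note: NLuc secreted into diluted conditioned medium of S16 cells; series mostly up to about 54 µM.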 Summed up:
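NLuc from S16 cell medium (1:55) plus test compounds, 15 min, room temperature. Luminescence after Nano-Glo (1:100) addition, 5 min.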

Inconclusive results are not listed. Calls of active or inactive are those of the source. Calls come from the whole dose curve; as a rule, active = well fitted curve in the direction sought with a large enough effect; inconclusive = small, poorly fitted or top-dose-only effect, or another doubt; inactive = no such curve, though single readings can be large; an effect the other way counts as inactive or inconclusive.

In PubChem BioAssay (NCATS) one finds outcome and Potency data, which are given here for 27 molecules.

Metallo-beta-lactamase type 2 (Klebsiella pneumoniae), sequence (C7C422 whole entry, looked up): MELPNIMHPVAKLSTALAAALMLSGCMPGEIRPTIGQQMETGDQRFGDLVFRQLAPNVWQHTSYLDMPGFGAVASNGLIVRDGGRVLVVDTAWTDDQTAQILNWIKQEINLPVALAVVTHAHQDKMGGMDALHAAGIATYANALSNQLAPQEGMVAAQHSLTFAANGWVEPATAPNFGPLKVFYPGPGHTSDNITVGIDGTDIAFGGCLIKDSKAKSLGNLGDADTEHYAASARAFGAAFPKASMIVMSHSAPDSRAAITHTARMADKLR
Phospholipid hydroperoxide glutathione peroxidase GPX4 (Homo sapiens), sequence (P36969 whole entry, looked up): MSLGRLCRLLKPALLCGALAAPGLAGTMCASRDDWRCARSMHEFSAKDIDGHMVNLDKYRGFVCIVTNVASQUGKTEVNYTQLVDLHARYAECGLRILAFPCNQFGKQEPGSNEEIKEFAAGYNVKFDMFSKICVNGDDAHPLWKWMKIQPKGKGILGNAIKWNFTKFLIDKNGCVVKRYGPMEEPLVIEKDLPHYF
Glutathione peroxidase 1 (Homo sapiens), sequence (P07203 whole entry, looked up): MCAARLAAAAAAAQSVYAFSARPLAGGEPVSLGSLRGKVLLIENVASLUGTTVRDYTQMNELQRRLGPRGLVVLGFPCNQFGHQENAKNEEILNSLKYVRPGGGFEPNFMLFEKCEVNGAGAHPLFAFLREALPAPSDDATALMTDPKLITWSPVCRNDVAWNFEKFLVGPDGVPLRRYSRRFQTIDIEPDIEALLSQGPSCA

With `CC(C)c1c(C(=O)Nc2ccccc2)c(-c2ccccc2)c(-c2ccc(F)cc2)n1CC[C@@H](O)C[C@@H](O)CC(=O)O`, the molecule was classed as inactive in experiment [1] and in experiment [6]. Further, the Potency result in experiment [2], in experiment [3] and in experiment [5] was “inactive” in each case. Also, the outcome in experiment [4] is “inactive [at 25.7 µM]”.
`CN(C)CCCN1c2ccccc2CCc2ccccc21`: the Potency result in experiment [2] and in experiment [3] was “inactive” each time.
Turning to `N[C@@H](CSCCCO)C(=O)O`, the Potency result in experiment [2] and in experiment [3] was “inactive” throughout.
Regarding `O=C1O[C@H](CO)[C@@H](O)[C@H](O)[C@H]1O`, the Potency result in experiment [2] and in experiment [3] was “inactive” throughout.
With `CC(=O)Oc1c(C)c(C)c2c(c1C)CC[C@@](C)(CCC[C@H](C)CCC[C@H](C)CCCC(C)C)O2`, the Potency entry in experiment [2] and in experiment [3] was “inactive” throughout.
Take `NS(=O)(=O)c1cc2c(cc1C(F)(F)F)NC(Cc1ccccc1)NS2(=O)=O` (configuration not stated): the Potency entry in experiment [2] and in experiment [3] was “inactive” throughout.
With `CCN(CC)CCNC(=O)c1cc(Cl)c(N)cc1OC`, the molecule was called inactive in experiment [1], in experiment [4] and in experiment [6]. Besides, the Potency result in experiment [2], in experiment [3] and in experiment [5] was “inactive” throughout.
Take `c1ccc2c(CC3=NCCN3)cccc2c1`: the Potency result in experiment [2] and in experiment [3] was “inactive” each time.
For `CCCCN(CCCC)CC(O)c1cc(Cl)cc2c1-c1ccc(Cl)cc1/C2=C/c1ccc(Cl)cc1` (configuration not stated), the call in experiment [1] was inactive. Besides, the Potency result in experiment [2] and in experiment [3] was “inactive” throughout.
`CC(=O)O[C@@]12CO[C@@H]1C[C@H](O)[C@@]1(C)C(=O)[C@H](O)C3=C(C)[C@@H](OC(=O)[C@H](O)[C@@H](NC(=O)OC(C)(C)C)c4ccccc4)C[C@@](O)([C@@H](OC(=O)c4ccccc4)[C@H]21)C3(C)C`: in experiment [2], the Potency result was “inactive”.
Turning to `CN1[C@@H]2CC(OC(=O)[C@H](CO)c3ccccc3)C[C@H]1[C@@H]1O[C@@H]12` (some centres not stated), the Potency result in experiment [2] and in experiment [3] was “inactive” each time.
With `NC(CSCC(=O)O)C(=O)O` (configuration not stated), the Potency result in experiment [2] and in experiment [3] was “inactive” each time.
In the case of `C[C@H]1O[C@H](O[C@H]2[C@H](O)[C@@H](O)[C@@H](O[C@H]3[C@H](O)[C@@H](O)[C@H](O)O[C@@H]3CO)O[C@@H]2CO)[C@H](O)[C@@H](O)[C@@H]1N[C@H]1C=C(CO)[C@@H](O)[C@H](O)[C@H]1O`, the Potency result in experiment [2] and in experiment [3] was “inactive” each time.
With `C#CCN(C)Cc1ccccc1`, in experiment [1], the molecule was classed as inactive. For the same molecule, the Potency result in experiment [2] and in experiment [3] was “inactive” throughout.
Regarding `Nc1ccc(S(=O)(=O)Nc2ccc(Cl)nn2)cc1`, the Potency entry in experiment [2] and in experiment [3] was “inactive” in each case.
As for `Nc1ccc(S(=O)(=O)NC(=O)c2ccccc2)cc1`, the Potency entry in experiment [2] and in experiment [3] was “inactive” in each case.
Regarding `CC(C)(C(=O)O)c1ccc(C(O)CCCN2CCC(C(O)(c3ccccc3)c3ccccc3)CC2)cc1` (configuration not stated), the call in experiment [1], in experiment [4] and in experiment [6] was inactive. The Potency entry in experiment [2], in experiment [3] and in experiment [5] was “inactive” each time.
As to `OCC(CO)N[C@H]1C[C@](O)(CO)[C@@H](O)[C@H](O)[C@H]1O`, the Potency entry in experiment [2] and in experiment [3] was “inactive” in each case.
As to `COc1ccccc1O`, the Potency result in experiment [2] and in experiment [3] was “inactive” in each case.
In the case of `CN1CCC[C@@H]1Cc1c[nH]c2ccc(CCS(=O)(=O)c3ccccc3)cc12`, the outcome in experiment [1], in experiment [4] and in experiment [6] was inactive. Besides, the Potency entry in experiment [2], in experiment [3] and in experiment [5] was “inactive” throughout.
Turning to `CC(C)(C)c1onc(OCP(=O)(O)O)c1CC(N)C(=O)O` (configuration not stated), the Potency result in experiment [2] and in experiment [3] was “inactive” in each case.
`CN1CCCCC1CCN1c2ccccc2Sc2ccc(S(C)=O)cc21` (configuration not stated): the Potency result in experiment [2] and in experiment [3] was “inactive” in each case.
As for `C[C@@H]1CCN(C(=O)[C@H](CCCN=C(N)N)NS(=O)(=O)c2cccc3c2NC[C@H](C)C3)[C@@H](C(=O)O)C1`, the Potency entry in experiment [2] and in experiment [3] was “inactive” throughout.
Regarding `CC(=O)OCC(=O)[C@@]1(O)CC[C@H]2[C@@H]3CCC4=CC(=O)CC[C@]4(C)[C@H]3C(=O)C[C@@]21C`, the result in experiment [1] was inactive. In addition, the Potency result in experiment [2] and in experiment [3] was “inactive” throughout.
In the case of `O=C(Oc1ccccc1C(=O)O)c1ccccc1O`, the Potency result in experiment [2] and in experiment [3] was “inactive” throughout.
Regarding `O=C(O)CC(O)C(=O)O` (configuration not stated), the Potency entry in experiment [2] and in experiment [3] was “inactive” each time.
As for `COc1ccc2cc1Oc1cc3c(cc1OC)CC[N+](C)(C)[C@H]3Cc1ccc(cc1)Oc1c(OC)c(OC)cc3c1[C@@H](C2)[N+](C)(C)CC3`, the Potency entry in experiment [2] and in experiment [3] was “inactive” in each case.
